The results in this text go back to PubChem BioAssay AID2599 (Sanford-Burnham Center for Chemical Genomics, 2010).

Molecules are shown by their SMILES. About 5,800 (1.8%) of roughly 330,000 compounds were called active. Many of the other results were omitted from the sample, so actives are more common in it than they were. Unmarked numbers belong to inactive results.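 How the source made its calls: active means inhibition above about 50% at the single tested dose (limit read from the data); inactive means the rest.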

The test deals with Sentrin-specific protease 6 (Homo sapiens) (UniProt Q9GZR1). Nature of the test: inhibition of human SENP6 catalytic domain – biochemical, luminescence, uHTS, primary screen (AID 2599).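 Further: plate controls were DMSO wells with enzyme for no effect and DMSO wells lacking enzyme for full effect.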 The note with it: Recombinant SENP6 catalytic domain, aminoluciferin luminescence; at 10 µM; active compounds read high.
Sequence of Sentrin-specific protease 6 (Homo sapiens) (Q9GZR1 628-1112 limits assumed): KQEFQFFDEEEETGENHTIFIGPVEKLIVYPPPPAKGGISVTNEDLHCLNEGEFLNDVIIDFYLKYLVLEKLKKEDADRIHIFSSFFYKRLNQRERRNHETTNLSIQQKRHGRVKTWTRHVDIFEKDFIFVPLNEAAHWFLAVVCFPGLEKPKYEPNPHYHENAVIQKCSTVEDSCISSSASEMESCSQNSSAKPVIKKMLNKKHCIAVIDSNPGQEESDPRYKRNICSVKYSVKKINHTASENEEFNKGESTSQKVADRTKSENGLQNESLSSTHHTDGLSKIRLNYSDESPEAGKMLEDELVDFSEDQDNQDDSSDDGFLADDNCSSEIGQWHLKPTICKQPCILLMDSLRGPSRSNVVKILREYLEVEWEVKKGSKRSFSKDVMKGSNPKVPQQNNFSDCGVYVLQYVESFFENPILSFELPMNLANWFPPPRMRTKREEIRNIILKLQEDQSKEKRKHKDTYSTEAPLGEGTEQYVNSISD
For the compound `C=CCOc1ccc(Cl)cc1CNCCCN1CCOCC1`, the inhibition is 7.54%.
The value for `NC1=NN(c2cccc(C(=O)O)c2)C(=O)C1` was 3.51%; that for `Oc1cccc2ccc(/C=C/c3ccc(Br)s3)nc12` was 64.4% (active).
With `COc1ccc(C(=O)Nc2cccc(S(C)(=O)=O)c2)cc1` the figure was -10.8%.
With `O=C(Nc1ccccc1F)c1ccc2c(c1)OCO2` the figure was 71.4% (active); with `CC(C)CN(Cc1c(O)ccc2c(=O)c(-c3ccccc3)coc12)CC(C)C`, -12.1%; with `Cc1cccc(NC(=O)Cc2ccc(Br)cc2)n1`, 16%.
As to `Cc1oc(-c2ccccc2Cl)[n+]([O-])c1C`, the inhibition is -2.99%.
With `COc1ccc(/C=C2\SC(=O)N(CCC(=O)NCCCn3ccnc3)C2=O)cc1` the figure was 15.6%; with `O=C(O)c1ccc(N/N=C/c2ccc3ncccc3c2)cc1`, 101% (active).
With `Clc1ccc(C2=CSC3=Nc4cccc5cccc(c45)N23)cc1` the figure was 82.2% (active); with `O=C(O)CSc1nccn1-c1cccc(Cl)c1`, -22.5%.
On to `Oc1c(Br)cc(/C=N/NC(=S)NCC2CCCO2)cc1Br` (configuration not stated), for which the inhibition was -26.9%.
The value for `COc1cccc(Nc2nc(N)c([N+](=O)[O-])c(NCc3ccco3)n2)c1` was -15.6%.
`Cc1ccc(O)c(NC(=O)c2cc(-c3ccco3)on2)c1`: the inhibition is 62.9% (active).
With `Cc1cccc2c(=O)n3c(nc12)CCCCC3` the figure was 9.44%; with `Cc1cccc(NC(=O)C2CCCN(C(=O)NCc3ccccc3)C2)c1C` (configuration not stated), 8.32%.
With `O=C(Nc1cccc(C(=O)N2CCCC2)c1)c1ccccc1` the figure was -14.4%.
With `CCOc1ccc(N/C=C/C(=O)c2cc(OC)c(OC)c(OC)c2)cc1` the figure was -7.87%; with `CSc1ccccc1-c1nnc(-c2ccc(Cl)cc2)o1`, 26.3%.
For the compound `CC(=O)Nc1ccc(OC(=O)COc2ccc(Br)cc2)cc1`, the inhibition was -9.28%.
The value for `NC(=O)Cc1nc2scc(-c3ccc(Cl)cc3)c2c(=O)[nH]1` was -10.5%.
The value for `NC(=O)c1ccc(Nc2ccc3nonc3c2[N+](=O)[O-])cc1` was 6.58%.
The value for `CCn1nccc1C(=O)Nc1ccc(Cl)c(Cl)c1` was 76.6% (active).
Take `O=C(COc1ccc([N+](=O)[O-])cc1Cl)Nc1ccc2[nH]c(=O)[nH]c2c1`: the inhibition is -8.3%.
Turning to `O=C(CN1CCN(c2cccc(Cl)c2)CC1)Nc1ccc(S(=O)(=O)N2CCOCC2)cc1`, the inhibition is 5.09%.
The value for `Cc1cc(C)cc(NC(=O)N(C)Cc2ccccc2)c1` was -7.22%; that for `O=C(Nc1ccccc1Cc1ccccc1)c1ccc2c(c1)SC1=NS(=O)(=O)CCN12` was -1.13%; that for `Cn1c(NC(=O)c2ccccc2)nc2ccccc21` was 75.7% (active).
The value for `COc1ccc(NC(=O)C2CCC(CNC(=O)[C@@H]3Cc4ccccc4CN3)CC2)cc1` (some centres not stated) was -1.01%.
With `Cc1ccc2cc3cc(C(=O)N4CCCCCC4)oc3nc2c1` the figure was 57.1% (active); with `COCCNc1nnc(SCC(=O)NNC(=O)c2ccco2)s1`, 0.175%; with `COc1ccccc1N=C(C)C1=C(O)COC1=O`, -35%.
Consider `CSCCC(Nc1ccc(S(=O)(=O)N2CCOCC2)cc1[N+](=O)[O-])C(=O)OCC(=O)N(C(C)C)C(C)C` (configuration not stated), for which the inhibition was -3.58%.
The value for `O=C(Nc1ccc(F)cc1)c1cc2c(s1)CCCC2` was 89% (active); that for `NS(=O)(=O)c1ccc(-c2ccc(/C=C3\SC(=O)NC3=O)o2)cc1` was -21.1%.
Take `Cn1ncc(Br)c1C(=O)NCc1cccs1`: the inhibition is -1.6%.
With `Cc1ccc(/C=N/NC(=O)c2cc3ccccc3cc2O)o1` the figure was 73.7% (active).
With `CCn1c(CN2C(=O)CSc3ccccc32)n[nH]c1=S` the figure was 5.59%; with `CC(NC(=O)COC(=O)c1ccc2c(c1)OCO2)c1ccccc1` (configuration not stated), -2.95%.
For the compound `CCOc1cnc(C(=O)NNC(=O)c2ccccc2Br)o1`, the inhibition was -9.25%.
The value for `CC(C)CNC(=O)c1cc(-c2ccc(Br)cc2)on1` was -1.36%; that for `Cc1cccc(Nc2nc3c(S(=O)(=O)c4ccccc4)nnn3c3ccccc23)c1C` was -2.12%; that for `CCCc1cc(C(=O)Nc2ccc(Cl)cn2)cs1` was 86.5% (active).
`C/C(=N/NC(=O)CCc1ccccc1)c1ccco1`: the inhibition is 12.1%.
On to `COc1ccc(-c2csc(Nc3ccccn3)n2)cc1`, for which the inhibition was 81.9% (active).
The value for `Cc1ccc2cccc(S(=O)(=O)N3CCN(c4ccccc4F)CC3)c2n1` was -3.25%; that for `COc1ccc(S(=O)(=O)N2CCC(C(=O)NCCC(=O)NCc3cccc(OC)c3)CC2)cc1` was 0.176%; that for `Cc1cccc(Nc2ccccc2C(=O)NCc2ccco2)c1C` was 2.61%.
The value for `COC(=O)c1ccc(NCC(=O)N2CCCCCC2)cc1` was -9.61%; that for `O=C(NCCc1ccc(Cl)cc1)C1CCCN1C(=O)NCc1ccccc1` (configuration not stated) was 19.7%; that for `Nc1ccc(-c2nnc(-c3ccccc3)o2)cc1` was 61.5% (active).
For `Cc1cc(NC(=O)COc2ccc([N+](=O)[O-])cc2)no1`, the inhibition is -2.83%.
The value for `CCN(C(=O)CSc1cccc[n+]1[O-])c1ccccc1` was -15.1%.
With `S=c1[nH]nc(-c2cc(-c3ccsc3)n[nH]2)n1-c1ccccc1` the figure was -13.8%; with `Cc1ccc(NC(=O)CSCC(=O)Nc2sccc2C#N)cc1`, 0.055%.
As for `Cc1cc(Nc2cccc(C)c2C)n2ncnc2n1`, the inhibition is -7.33%.
The value for `CC(C)n1c(COc2ccccc2)nc2ccccc21` was -4.84%.
For `Cc1cc(O)c(NC(=O)c2ccc(C)c([N+](=O)[O-])c2)cc1C`, the inhibition is -1.6%.
With `CC(C)OCCCNC(=O)c1ccc(C2SCC(=O)N2Cc2ccco2)cc1` (configuration not stated) the figure was -6.37%.
With `COCn1c(COc2ccccc2)nc2ccccc21` the figure was -7.24%; with `O=[N+]([O-])c1ccc(N/N=C2/CCCCC2c2ccccn2)c([N+](=O)[O-])c1` (configuration not stated), -14.2%.

As a reminder, the inhibition is the relative decrease from the control value, in per cent.
